# Measurements taken from publication PMC7862700, “An all-to-all approach to the identification of sequence-specific readers for epigenetic DNA modifications on cytosine”.
# What was measured:
# Experiment in all cases: DAPPL (digital affinity profiling via proximity ligation, sequencing); 10 mM Tris-HCl pH 7.5, 50 mM NaCl, 1 mM DTT, 4% glycerol, room temperature, 30 min; GST-TFs on glutathione beads, 16-mer random dsDNA library, 0.1% formaldehyde crosslink after washing; high values mean tight binding
# [1] = target: T1, FEV (Homo sapiens, UniProt Q99581 1-238); settings: protein: recombinant; tags: N-terminal GST; dsDNA, one strand shown
# T1 sequence: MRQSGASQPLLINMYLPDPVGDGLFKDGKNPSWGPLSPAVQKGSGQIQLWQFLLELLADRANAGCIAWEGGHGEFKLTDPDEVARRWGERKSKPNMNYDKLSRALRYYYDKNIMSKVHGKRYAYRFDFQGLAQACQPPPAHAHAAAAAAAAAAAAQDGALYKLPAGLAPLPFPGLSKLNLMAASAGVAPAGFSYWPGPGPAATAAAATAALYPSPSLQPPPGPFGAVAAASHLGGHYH
# Procedure, shortened: (§1)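 Binding signal is defined as a hexamer's read frequency for one factor over its frequency for the tag-only sample. To obtain reads, GST-fused human transcription factors were expressed in yeast, captured on glutathione beads, barcoded with DNA and pooled with that sample. Pools met 200 nmole of a 16-mer random double-stranded DNA library in Tris/NaCl/DTT/glycerol buffer for 30 min at room temperature before washing, 0.1% formaldehyde crosslinking, proximity ligation (BsaI/T4 ligase, 1 h, 37 °C), PCR and Illumina NextSeq500 sequencing.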
# [2] = target: ETV5 (Homo sapiens, UniProt P41161 1-510); settings: protein: recombinant; tags: N-terminal GST; dsDNA, one strand shown
# Sequence of ETV5 (P41161 whole entry): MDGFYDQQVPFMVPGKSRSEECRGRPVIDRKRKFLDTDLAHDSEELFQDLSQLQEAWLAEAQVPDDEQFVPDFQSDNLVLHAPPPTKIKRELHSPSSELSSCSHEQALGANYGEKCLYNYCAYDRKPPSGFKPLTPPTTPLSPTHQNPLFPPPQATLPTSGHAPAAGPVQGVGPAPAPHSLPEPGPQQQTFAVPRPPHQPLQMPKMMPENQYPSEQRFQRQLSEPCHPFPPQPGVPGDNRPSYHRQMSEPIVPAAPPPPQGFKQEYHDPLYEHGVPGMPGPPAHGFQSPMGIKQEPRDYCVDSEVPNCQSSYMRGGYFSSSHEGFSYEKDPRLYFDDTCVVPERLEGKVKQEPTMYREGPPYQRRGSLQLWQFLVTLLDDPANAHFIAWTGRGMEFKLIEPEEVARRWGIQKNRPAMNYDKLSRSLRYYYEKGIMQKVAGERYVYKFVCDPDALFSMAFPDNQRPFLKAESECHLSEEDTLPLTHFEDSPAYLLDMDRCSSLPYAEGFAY
# Procedure, shortened: as §1
# [3] = target: HSF1 (Homo sapiens, UniProt Q00613 1-529); settings: protein: recombinant; tags: N-terminal GST; chain copies: 3; dsDNA, one strand shown
# Sequence of HSF1 (Q00613 whole entry): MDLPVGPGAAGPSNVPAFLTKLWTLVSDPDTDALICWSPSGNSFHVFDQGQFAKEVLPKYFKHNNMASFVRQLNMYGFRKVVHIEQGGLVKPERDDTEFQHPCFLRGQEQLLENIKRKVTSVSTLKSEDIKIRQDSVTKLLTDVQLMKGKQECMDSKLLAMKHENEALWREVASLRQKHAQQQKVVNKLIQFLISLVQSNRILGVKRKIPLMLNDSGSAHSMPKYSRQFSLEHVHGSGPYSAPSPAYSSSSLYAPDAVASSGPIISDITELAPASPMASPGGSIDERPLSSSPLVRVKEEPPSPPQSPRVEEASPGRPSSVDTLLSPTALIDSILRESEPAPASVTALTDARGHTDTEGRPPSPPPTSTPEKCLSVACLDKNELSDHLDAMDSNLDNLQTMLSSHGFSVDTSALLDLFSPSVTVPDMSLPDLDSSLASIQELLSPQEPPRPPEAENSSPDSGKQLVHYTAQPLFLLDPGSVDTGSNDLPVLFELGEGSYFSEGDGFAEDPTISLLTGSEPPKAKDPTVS
# Procedure, shortened: as §1
# [4] = target: T2, SPIC (Homo sapiens, UniProt Q8N5J4 1-248); settings: protein: recombinant; tags: N-terminal GST; dsDNA, one strand shown
# T2 sequence: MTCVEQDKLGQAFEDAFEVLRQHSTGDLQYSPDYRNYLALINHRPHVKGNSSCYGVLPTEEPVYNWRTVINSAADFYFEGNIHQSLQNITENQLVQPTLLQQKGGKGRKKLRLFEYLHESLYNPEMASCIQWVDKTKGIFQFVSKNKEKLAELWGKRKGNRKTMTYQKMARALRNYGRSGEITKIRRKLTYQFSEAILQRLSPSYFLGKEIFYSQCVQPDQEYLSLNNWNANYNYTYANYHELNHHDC
# Procedure, shortened: as §1
# [5] = target: ELF4 (Homo sapiens, UniProt Q99607 1-663); settings: protein: recombinant; tags: N-terminal GST; dsDNA, one strand shown
# Sequence of ELF4 (Q99607 whole entry): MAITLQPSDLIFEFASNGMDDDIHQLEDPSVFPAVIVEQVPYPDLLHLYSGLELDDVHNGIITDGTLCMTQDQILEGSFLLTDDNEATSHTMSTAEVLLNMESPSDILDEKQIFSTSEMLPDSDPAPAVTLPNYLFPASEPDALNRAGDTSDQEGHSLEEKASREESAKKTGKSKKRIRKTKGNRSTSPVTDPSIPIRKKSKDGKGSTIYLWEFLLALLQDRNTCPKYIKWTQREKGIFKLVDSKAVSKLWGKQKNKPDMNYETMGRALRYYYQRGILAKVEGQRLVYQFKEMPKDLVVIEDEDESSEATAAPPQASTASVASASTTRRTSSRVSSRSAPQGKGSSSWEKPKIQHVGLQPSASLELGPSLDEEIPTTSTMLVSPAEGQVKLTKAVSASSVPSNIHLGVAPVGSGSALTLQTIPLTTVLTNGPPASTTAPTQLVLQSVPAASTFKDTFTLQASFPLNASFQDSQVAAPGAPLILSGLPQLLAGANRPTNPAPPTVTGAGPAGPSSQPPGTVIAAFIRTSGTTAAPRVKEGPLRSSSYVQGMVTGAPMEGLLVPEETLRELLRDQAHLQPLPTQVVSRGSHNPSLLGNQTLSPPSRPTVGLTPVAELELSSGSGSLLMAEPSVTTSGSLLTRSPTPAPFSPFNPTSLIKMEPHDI
# Procedure, shortened: as §1
# [6] = target: T3, ELK4 (Homo sapiens, UniProt P28324-2 1-405); settings: protein: recombinant; tags: N-terminal GST; dsDNA, one strand shown
# T3 sequence: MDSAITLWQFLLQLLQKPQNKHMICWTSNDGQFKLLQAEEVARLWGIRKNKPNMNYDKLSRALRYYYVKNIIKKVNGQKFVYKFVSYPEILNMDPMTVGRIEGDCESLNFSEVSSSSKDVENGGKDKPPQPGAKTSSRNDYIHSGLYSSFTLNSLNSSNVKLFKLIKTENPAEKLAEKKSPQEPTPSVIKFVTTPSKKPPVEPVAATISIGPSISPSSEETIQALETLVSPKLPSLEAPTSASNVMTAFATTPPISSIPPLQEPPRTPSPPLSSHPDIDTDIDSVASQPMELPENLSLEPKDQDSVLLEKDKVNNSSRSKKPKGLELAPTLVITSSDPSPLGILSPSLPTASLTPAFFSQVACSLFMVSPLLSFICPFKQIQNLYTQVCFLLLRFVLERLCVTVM
# Procedure, shortened: as §1
# [7] = target: T4, ETV2 (Homo sapiens, UniProt O00321 1-342); settings: protein: recombinant; tags: N-terminal GST; dsDNA, one strand shown
# T4 sequence: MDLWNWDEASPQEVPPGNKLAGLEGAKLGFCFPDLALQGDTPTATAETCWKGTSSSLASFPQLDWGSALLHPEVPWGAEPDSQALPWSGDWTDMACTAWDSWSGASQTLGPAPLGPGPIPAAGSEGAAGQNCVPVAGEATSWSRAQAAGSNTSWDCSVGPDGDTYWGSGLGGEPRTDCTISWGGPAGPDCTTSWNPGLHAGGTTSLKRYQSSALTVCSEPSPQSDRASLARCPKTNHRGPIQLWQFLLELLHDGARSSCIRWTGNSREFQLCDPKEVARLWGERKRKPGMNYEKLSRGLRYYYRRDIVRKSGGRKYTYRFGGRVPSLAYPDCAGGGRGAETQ
# Procedure, shortened: as §1
# [8] = target: T5, ELF3 (Homo sapiens, UniProt P78545 1-371); settings: protein: recombinant; tags: N-terminal GST; dsDNA, one strand shown
# T5 sequence: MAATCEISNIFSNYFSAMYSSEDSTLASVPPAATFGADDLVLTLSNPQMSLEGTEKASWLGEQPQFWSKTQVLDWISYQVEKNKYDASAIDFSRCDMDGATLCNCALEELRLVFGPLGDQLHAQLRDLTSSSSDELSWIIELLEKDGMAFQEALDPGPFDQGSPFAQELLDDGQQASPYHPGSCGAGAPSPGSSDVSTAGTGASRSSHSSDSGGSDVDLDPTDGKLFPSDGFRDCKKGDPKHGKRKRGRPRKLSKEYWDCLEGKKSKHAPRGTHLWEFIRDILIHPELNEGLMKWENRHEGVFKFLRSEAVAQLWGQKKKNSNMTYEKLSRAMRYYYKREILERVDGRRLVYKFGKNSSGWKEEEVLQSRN
# Procedure, shortened: as §1
# [9] = target: CRX (Homo sapiens, UniProt O43186 1-299); settings: protein: recombinant; tags: N-terminal GST; dsDNA, one strand shown
# Sequence of CRX (O43186 whole entry): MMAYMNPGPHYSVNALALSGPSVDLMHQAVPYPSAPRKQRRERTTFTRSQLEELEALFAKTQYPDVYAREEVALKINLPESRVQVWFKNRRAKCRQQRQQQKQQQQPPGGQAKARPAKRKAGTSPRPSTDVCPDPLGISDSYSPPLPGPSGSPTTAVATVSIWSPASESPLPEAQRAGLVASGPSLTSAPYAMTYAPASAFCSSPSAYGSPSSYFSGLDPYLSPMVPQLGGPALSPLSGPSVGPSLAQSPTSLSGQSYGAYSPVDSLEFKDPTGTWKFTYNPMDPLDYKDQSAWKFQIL
# Procedure, shortened: as §1
# [10] = target: ETV1 (Homo sapiens, UniProt P50549 1-477); settings: protein: recombinant; tags: N-terminal GST; dsDNA, one strand shown
# Sequence of ETV1 (P50549 whole entry): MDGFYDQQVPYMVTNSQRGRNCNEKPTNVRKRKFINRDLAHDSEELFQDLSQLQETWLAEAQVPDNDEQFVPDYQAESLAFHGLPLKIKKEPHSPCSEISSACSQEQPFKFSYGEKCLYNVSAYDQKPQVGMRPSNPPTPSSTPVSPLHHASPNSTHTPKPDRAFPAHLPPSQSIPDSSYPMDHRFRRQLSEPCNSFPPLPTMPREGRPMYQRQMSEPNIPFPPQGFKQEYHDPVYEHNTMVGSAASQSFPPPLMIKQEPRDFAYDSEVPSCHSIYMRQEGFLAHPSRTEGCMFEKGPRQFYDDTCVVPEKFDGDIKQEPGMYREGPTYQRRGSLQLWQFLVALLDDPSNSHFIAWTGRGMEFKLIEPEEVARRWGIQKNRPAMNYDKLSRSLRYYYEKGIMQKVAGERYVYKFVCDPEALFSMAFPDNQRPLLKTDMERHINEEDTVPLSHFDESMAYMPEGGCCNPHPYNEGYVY
# Procedure, shortened: as §1
# [11] = target: T6, ERF (Homo sapiens, UniProt P50548 1-548); settings: protein: recombinant; tags: N-terminal GST; dsDNA, one strand shown
# T6 sequence: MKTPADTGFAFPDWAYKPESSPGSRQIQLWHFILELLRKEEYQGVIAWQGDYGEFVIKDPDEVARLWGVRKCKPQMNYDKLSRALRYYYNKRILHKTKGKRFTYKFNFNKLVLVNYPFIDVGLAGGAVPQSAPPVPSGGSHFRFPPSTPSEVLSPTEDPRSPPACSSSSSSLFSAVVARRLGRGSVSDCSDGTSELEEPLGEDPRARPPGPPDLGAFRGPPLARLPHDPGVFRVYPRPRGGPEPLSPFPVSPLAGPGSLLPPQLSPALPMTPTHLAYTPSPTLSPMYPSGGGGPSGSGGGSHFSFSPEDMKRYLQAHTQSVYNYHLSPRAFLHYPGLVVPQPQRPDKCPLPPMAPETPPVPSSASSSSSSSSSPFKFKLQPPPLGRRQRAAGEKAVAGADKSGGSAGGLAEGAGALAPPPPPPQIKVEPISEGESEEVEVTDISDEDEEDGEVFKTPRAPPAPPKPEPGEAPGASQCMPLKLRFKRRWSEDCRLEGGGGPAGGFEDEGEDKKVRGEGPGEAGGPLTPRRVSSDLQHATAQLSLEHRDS
# Procedure, shortened: as §1
# [12] = target: T7, ETV3L (Homo sapiens, UniProt Q6ZN32 1-361); settings: protein: recombinant; tags: N-terminal GST; dsDNA, one strand shown
# T7 sequence: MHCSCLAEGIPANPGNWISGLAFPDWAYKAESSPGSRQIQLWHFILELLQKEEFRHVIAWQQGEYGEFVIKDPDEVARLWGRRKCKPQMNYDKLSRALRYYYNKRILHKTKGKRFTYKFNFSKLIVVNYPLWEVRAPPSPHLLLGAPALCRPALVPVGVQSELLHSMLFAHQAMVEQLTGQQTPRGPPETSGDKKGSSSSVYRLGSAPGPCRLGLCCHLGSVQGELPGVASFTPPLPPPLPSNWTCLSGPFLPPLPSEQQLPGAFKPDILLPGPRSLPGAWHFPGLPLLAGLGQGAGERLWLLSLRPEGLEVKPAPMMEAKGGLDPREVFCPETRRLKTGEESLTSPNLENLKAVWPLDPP
# Procedure, shortened: as §1
# [13] = target: T8, ETS2 (Homo sapiens, UniProt P15036 1-469); settings: protein: recombinant; tags: N-terminal GST; dsDNA, one strand shown
# T8 sequence: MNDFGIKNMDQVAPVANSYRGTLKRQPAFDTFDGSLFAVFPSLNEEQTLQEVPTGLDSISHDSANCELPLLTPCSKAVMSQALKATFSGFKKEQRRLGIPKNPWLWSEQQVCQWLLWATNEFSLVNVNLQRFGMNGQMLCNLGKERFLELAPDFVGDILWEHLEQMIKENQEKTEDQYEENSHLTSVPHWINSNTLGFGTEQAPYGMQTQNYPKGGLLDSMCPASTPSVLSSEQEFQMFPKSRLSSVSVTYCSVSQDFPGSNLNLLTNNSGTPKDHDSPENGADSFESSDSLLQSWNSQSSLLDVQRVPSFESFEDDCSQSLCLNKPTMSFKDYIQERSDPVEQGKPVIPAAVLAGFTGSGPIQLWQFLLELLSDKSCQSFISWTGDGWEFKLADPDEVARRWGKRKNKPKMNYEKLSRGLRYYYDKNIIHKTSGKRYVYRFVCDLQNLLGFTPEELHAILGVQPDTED
# Procedure, shortened: as §1
# [14] = target: T9, SPDEF (Homo sapiens, UniProt O95238 1-335); settings: protein: recombinant; tags: N-terminal GST; dsDNA, one strand shown
# T9 sequence: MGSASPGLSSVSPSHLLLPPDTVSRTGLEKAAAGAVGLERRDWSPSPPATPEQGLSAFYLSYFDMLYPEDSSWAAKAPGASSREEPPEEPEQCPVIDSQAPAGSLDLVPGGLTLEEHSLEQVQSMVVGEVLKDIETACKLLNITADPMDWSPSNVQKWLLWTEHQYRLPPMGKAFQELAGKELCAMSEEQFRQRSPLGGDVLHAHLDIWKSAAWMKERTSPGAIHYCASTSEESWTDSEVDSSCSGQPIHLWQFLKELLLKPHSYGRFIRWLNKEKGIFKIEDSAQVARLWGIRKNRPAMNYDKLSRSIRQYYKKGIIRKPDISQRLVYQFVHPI
# Procedure, shortened: as §1
# [15] = target: T10, ETV7 (Homo sapiens, UniProt Q9Y603 1-341); settings: protein: recombinant; tags: N-terminal GST; dsDNA, one strand shown
# T10 sequence: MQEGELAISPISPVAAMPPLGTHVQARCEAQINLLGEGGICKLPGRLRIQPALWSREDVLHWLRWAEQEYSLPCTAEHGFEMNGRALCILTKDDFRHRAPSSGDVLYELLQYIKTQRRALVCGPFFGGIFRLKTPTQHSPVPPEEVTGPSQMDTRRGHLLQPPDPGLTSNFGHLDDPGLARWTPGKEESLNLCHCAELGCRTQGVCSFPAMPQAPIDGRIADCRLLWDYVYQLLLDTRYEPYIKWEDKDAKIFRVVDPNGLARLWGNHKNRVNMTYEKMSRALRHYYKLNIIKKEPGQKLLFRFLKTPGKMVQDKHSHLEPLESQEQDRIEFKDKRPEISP
# Procedure, shortened: as §1
# [16] = target: T11, ELF5 (Homo sapiens, UniProt Q9UKW6-2 1-255); settings: protein: recombinant; tags: N-terminal GST; dsDNA, one strand shown
# T11 sequence: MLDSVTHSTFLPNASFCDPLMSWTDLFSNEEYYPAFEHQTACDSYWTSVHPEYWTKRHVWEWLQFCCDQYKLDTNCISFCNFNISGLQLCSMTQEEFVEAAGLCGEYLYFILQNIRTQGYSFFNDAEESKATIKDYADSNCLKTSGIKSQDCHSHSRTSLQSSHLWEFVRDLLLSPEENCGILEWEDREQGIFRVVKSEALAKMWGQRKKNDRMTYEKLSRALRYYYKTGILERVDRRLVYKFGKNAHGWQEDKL
# Procedure, shortened: as §1
# [17] = target: T12, ETV3 (Homo sapiens, UniProt P41162-2 1-143); settings: protein: recombinant; tags: N-terminal GST; dsDNA, one strand shown
# T12 sequence: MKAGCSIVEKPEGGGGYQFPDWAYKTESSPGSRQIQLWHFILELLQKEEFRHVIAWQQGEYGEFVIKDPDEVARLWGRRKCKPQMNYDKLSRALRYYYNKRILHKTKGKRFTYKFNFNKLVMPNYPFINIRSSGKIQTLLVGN
# Procedure, shortened: as §1
# [18] = target: ETV6 (Homo sapiens, UniProt P41212 1-452); settings: protein: recombinant; tags: N-terminal GST; dsDNA, one strand shown
# Sequence of ETV6 (P41212 whole entry): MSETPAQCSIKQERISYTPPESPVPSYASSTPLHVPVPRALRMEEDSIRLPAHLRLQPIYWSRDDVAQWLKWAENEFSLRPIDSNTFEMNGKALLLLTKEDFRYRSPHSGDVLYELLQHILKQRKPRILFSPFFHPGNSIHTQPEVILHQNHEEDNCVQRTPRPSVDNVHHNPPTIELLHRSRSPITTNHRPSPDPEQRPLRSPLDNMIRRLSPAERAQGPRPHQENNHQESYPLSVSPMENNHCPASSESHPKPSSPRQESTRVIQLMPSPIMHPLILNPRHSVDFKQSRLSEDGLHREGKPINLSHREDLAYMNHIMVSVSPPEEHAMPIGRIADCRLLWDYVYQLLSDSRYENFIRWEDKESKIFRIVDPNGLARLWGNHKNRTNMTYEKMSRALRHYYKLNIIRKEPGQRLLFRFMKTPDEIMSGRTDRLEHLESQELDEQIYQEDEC
# Procedure, shortened: as §1
sequence,measurement,setting,value
TTTCTA,binding signal,[1],"1.34 fold enrichment (6-mer frequency, TF over GST control)"
same,binding signal,[2],"1.37 fold enrichment (6-mer frequency, TF over GST control)"
same,binding signal,[3],"3.01 fold enrichment (6-mer frequency, TF over GST control)"
same,binding signal,[4],"1.52 fold enrichment (6-mer frequency, TF over GST control)"
same,binding signal,[5],"1.33 fold enrichment (6-mer frequency, TF over GST control)"
same,binding signal,[6],"1.34 fold enrichment (6-mer frequency, TF over GST control)"
same,binding signal,[7],"1.27 fold enrichment (6-mer frequency, TF over GST control)"
same,binding signal,[8],"1.36 fold enrichment (6-mer frequency, TF over GST control)"
same,binding signal,[9],"1.97 fold enrichment (6-mer frequency, TF over GST control)"
same,binding signal,[10],"1.47 fold enrichment (6-mer frequency, TF over GST control)"
same,binding signal,[11],"1.32 fold enrichment (6-mer frequency, TF over GST control)"
same,binding signal,[12],"1.3 fold enrichment (6-mer frequency, TF over GST control)"
same,binding signal,[13],"1.37 fold enrichment (6-mer frequency, TF over GST control)"
same,binding signal,[14],"1.39 fold enrichment (6-mer frequency, TF over GST control)"
same,binding signal,[15],"1.37 fold enrichment (6-mer frequency, TF over GST control)"
same,binding signal,[16],"1.31 fold enrichment (6-mer frequency, TF over GST control)"
same,binding signal,[17],"1.38 fold enrichment (6-mer frequency, TF over GST control)"
same,binding signal,[18],"1.25 fold enrichment (6-mer frequency, TF over GST control)"
